# Screening data as filed in PubChem.
# Only some compounds are listed: those with a hit (about 3.5% of all), similar ones and a draw of the others.
# CHRM1 PAM = human CHRM1 positive allosteric modulation; CHO-K1 hM1, Fluo-8 calcium fluorescence, ACh EC20; 0% = ACh EC20, 100% = maximal ACh; activation, % at 3 µM; 0.088% of 360,000 active; in the data active = activation above about 19%, passing the limit was not always enough
# Target sequence (P11229 whole entry, looked up): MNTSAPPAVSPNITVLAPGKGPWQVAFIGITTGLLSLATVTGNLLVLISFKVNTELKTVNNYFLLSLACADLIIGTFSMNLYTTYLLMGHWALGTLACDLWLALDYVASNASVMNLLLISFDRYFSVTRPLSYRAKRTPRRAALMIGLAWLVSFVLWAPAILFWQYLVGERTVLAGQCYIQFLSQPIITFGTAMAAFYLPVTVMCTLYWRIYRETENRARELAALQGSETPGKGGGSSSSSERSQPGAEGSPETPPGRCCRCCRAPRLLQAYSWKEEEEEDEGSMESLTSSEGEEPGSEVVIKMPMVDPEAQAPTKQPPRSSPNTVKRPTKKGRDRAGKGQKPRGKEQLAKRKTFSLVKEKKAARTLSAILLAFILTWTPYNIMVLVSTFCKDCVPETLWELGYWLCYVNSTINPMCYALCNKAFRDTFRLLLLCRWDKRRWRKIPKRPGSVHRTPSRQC
# Myeloid diff MLP = myeloid differentiation induction | ER-HoxA9 myeloid progenitors, lysozyme-GFP differentiation, flow cytometry | calls only at 10 µM | 1% of 360,000 active;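 active = normalized GFP-positive differentiation at or above the plate's own cutoff, the solvent-only control mean plus 3 SD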;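 note: cells exposed to compound for four days before flow analysis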
# CHRM1 agonist = agonists of human M1 muscarinic receptor; P11229; CHO-K1 hM1, Fluo-8 calcium fluorescence, agonist mode; 0% DMSO, 100% acetylcholine EC100; activation, % at 3 µM; 0.33% of 360,000 active; AID 588814;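 active = activation above the run's mean compound activation plus 3 SD, cut at about 16% in these data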;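 note: peak over basal fluorescence ratio within a 140 s kinetic read after compound addition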
# SKN-1 inh = C. elegans SKN-1 inhibition | inhibition, % at 21.8 µM | 0.49% of 360,000 active | AID 624304 | C. elegans VP596 Pgst-4::GFP/RFP ratio, acrylamide-induced, 24 h;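 active = interference check ratio from 0.5 to 1.5 plus GFP to RFP signal ratio inhibition reaching or exceeding a fixed threshold, cut at about 30% in these data, passing the limit was not always enough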
# M1 antag = blocks human M1 muscarinic receptor | P11229 | CHO-K1 hM1, Fluo-8 calcium fluorescence, ACh EC80 antagonist | inhibition, % at 3 µM | 1.3% of 360,000 active;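 active = percent inhibition above its own plate's cutoff, namely the mean of that plate's compound wells plus 3 SD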;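 note: peak over basal fluorescence ratio during 140 s after agonist addition; 0% = ACh EC80 plus DMSO and 100% = DMSO alone without agonist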
# ATG4B inhibitor = inhibitors of human ATG4B cysteine protease; 0.51% of 340,000 active; inhibition, % at 8.33 µM; Q9Y4P1; ATG4B cleavage of LC3-PLA2, NBD-HPC fluorescence, 1 h; in the data active = inhibition above about 40%
# An asterisk follows results filed as active; i = inactive; nt = no result shown; + = active, no number.
SMILES,CHRM1 PAM,Myeloid diff MLP,CHRM1 agonist,SKN-1 inh,M1 antag,ATG4B inhibitor
COc1ccc(OC)c(CNC(=O)CCSCc2ccc(F)cc2Cl)c1,1.8,i,-2.7,4.0,-5.6,19.7
O=c1c2c(-c3ccc([N+](=O)[O-])cc3)csc2nc2n1CCCCC2,9.4,i,-5.8,12.9,-10.9,1.5
O=S(=O)(Nc1cccc(-c2cn3c(n2)SCC3)c1)c1ccccc1,1.8,i,-2.1,8.7,0.0,-13.8
CC1CN(C(=O)c2cccs2)CCN1C(=O)c1cccs1 (stereo not drawn),5.3,i,-5.1,43.2*,-2.2,-6.8
COc1ccc(N2CCN(C(=O)c3ccc(NC(=O)C4=CSCCO4)cc3)CC2)cc1,3.0,i,-1.6,-11.3,-1.1,-1.1
O=C(CC1CCCCC1)Nc1ccccc1-c1ccccc1,-1.2,i,-9.0,7.0,0.5,39.7
CN1CCN(C(=O)c2ccc3c(c2)N(Cc2ccc(Cl)cc2)C(=O)c2ccccc2S3=O)CC1 (stereo not drawn),4.0,+,-8.8,-9.0,-7.0,1.8
O=C1OC(N2CCN(C(=O)c3ccco3)CC2)c2ccccc21 (stereo not drawn),5.7,i,-3.5,-7.2,-5.5,8.1
CCCS(=O)(=O)N1CCN(Cc2ccccc2C(F)(F)F)CC1,7.5,i,-3.6,4.6,2.0,-1.1
Cc1cccc(NS(=O)(=O)c2ccc(C(=O)NCC(c3ccccc3)N(C)C)cc2)c1C (stereo not drawn),-18.6,i,3.9,11.1,26.6*,7.1
COc1cccc(NC(=O)CN(C)CC(=O)Nc2ccc(C)c([N+](=O)[O-])c2)c1,-15.2,+,0.3,1.6,8.2,-5.5
CSc1ccc(CN(C)CC(=O)NCCc2ccccc2)cc1,-8.2,i,-9.3,1.9,7.6,5.7
CCOC(=O)C1CCCN(C(=O)c2ccccc2OC(F)(F)F)CC1 (stereo not drawn),-0.1,i,-2.1,-2.5,-9.7,nt
CCOC(=O)C1CCN(CC(O)COc2ccc(S(=O)(=O)N3CCCC3)cc2[N+](=O)[O-])CC1 (stereo not drawn),-23.8,i,-8.5,28.1,39.5*,3.5
O=C(/C=C/Nc1ccccc1F)c1cccs1,14.8,i,0.0,85.1*,-12.8,12.3
CCCc1ccc(OCc2ccc(C(=O)N/N=C/c3cccnc3)o2)cc1,4.6,+,3.5,-11.1,-6.5,-2.5
CN(Cc1ccn[nH]1)C(=O)C1CCC(=O)N(Cc2cccc(C(F)(F)F)c2)C1 (stereo not drawn),1.2,i,-2.5,16.7,0.6,2.9
Cc1ccccc1Cc1c(C)nc2nc(SCC(=O)NCCCN3CCCC3)nn2c1C,-31.4,i,-11.4,7.8,50.0*,4.9
CN(c1ccc(C(=O)N2CCN(Cc3ccccc3)CC2)cc1)S(=O)(=O)c1ccccc1,0.6,+,-8.9,7.9,-6.4,-2.1
O=C(Nc1ccc(N2CCN(C(=O)c3cccs3)CC2)cc1)c1ccccc1F,0.2,+,-1.3,14.8,-1.2,-19.3
CC(C)C(=O)N1CCC1(C)C(=O)NS(=O)(=O)c1cccs1 (stereo not drawn),-3.2,i,-3.6,4.6,7.2,nt
CCCCN1C(=O)C(CC(=O)NCCCCc2ccccc2)CC(C(=O)N2CCCCCC2)=C1C (stereo not drawn),nt,i,nt,13.8,nt,nt
CC1(c2ccc(OC(F)F)cc2)NC(=O)N(CC(=O)c2ccc3c(c2)OCO3)C1=O (stereo not drawn),-10.1,i,42.9*,8.3,1.4,-8.9
O=P(CCCCCCCCCP(=O)(c1ccccc1)c1ccccc1)(c1ccccc1)c1ccccc1,-10.3,i,1.6,-27.4,31.7*,-18.9
COc1ccc2cc(C(=O)C3CCCN(Cc4cnc(C)s4)C3)ccc2c1 (stereo not drawn),-3.5,i,-10.5,1.4,-0.8,5.1
SMILES,CHRM1 PAM,Myeloid diff MLP,CHRM1 agonist,SKN-1 inh,M1 antag,ATG4B inhibitor
COc1cc(/C=N/N2CCCCC2)cc([N+](=O)[O-])c1O,9.0,i,24.7*,12.9,0.3,5.2
COc1ccc(/C=C2\COc3ccccc3C2=O)c(OC)c1,8.3,i,-6.0,8.0,-7.6,-4.9
O=C1[C@H]2CCC=C[C@H]2[C@H](c2ccccc2Br)N1Cc1ccccc1,-3.8,i,-8.5,0.8,-3.2,32.3
COc1ccc(-c2csc(NC(=O)CS(=O)(=O)c3ccccc3)n2)c(OC)c1,-5.8,i,-1.8,-10.0,1.7,nt
O=C(c1cc(-c2cccs2)nc2ccccc12)N1CCN(CCO)CC1,-6.8,i,-2.5,3.0,9.4,-14.6
OCCC1CN(CC#Cc2ccccc2)CCN1C1CCCC1 (stereo not drawn),-0.7,i,-6.3,-8.4,4.5,-9.0
CCOC(=O)C1CCCN(C2CC(=O)N(c3ccc(C)cc3)C2=O)C1 (stereo not drawn),-3.8,i,20.1*,7.0,-6.9,-6.4
O=C(C1CCC(CNS(=O)(=O)c2cccc3nsnc23)CC1)N1CCN(c2ccccn2)CC1 (stereo not drawn),-0.2,i,-5.2,-2.5,3.5,-9.0
COc1cccc(NC(=O)CN(C)C(=O)c2cc(-c3ccccc3)nn2-c2ccccc2)c1,24.3*,i,-0.9,-16.9,-28.3,2.2
Cc1c(NC(=O)COC(=O)c2cc(-c3ccc(-c4ccccc4)cc3)nc3ccccc23)c(=O)n(-c2ccccc2)n1C,0.5,+,-3.2,-8.8,-1.5,-0.7
CCCn1c(N)c(C(c2ccc(C(=O)OC)cc2)N2CCN(c3ccccc3)CC2)c(=O)[nH]c1=O (stereo not drawn),9.8,i,-2.5,-5.6,-14.6,-21.1
CC(C)CNC(=O)CSc1n[nH]c(=O)n1CCc1ccccc1,5.8,i,-5.0,6.5,-3.0,3.2
CCOCCCNC(=O)C1CCCN(S(=O)(=O)c2ccc(-n3cnnn3)cc2)C1 (stereo not drawn),14.5,i,-1.8,7.8,-13.3,-4.0
CCCCS/C(=C(/C#N)C(N)=O)c1cc2c([nH]1)CCCC2,-25.4,i,-6.2,36.6*,25.0*,-1.9
CN(C(=O)c1ccc(NC(=O)Cc2ccc(NC(=O)C3CCN(C(=O)C4CC4)CC3)cc2)cc1)C1CCCC1,27.0*,i,3.9,0.0,-27.1,2.4
O=C(O)c1cccc(S(=O)(=O)Nc2ccccc2C(=O)NCCc2ccccc2)c1,17.8,+,-0.7,3.1,-9.9,-1.7
COc1ccc(OC)c(CNC(=O)c2[nH]c(C(F)(F)F)nc2-c2ccccc2)c1,2.6,i,6.4,-7.3,11.1,nt
CN(C(=O)c1cccc(NC(=O)Cc2ccc(NC(=O)C3CCCN(S(=O)(=O)c4cccc([N+](=O)[O-])c4)C3)cc2)c1)C1CCCC1 (stereo not drawn),4.3,i,-3.1,5.6,-4.9,-9.9
Cc1cccc(-[n+]2c(C)cc(C)c3c(=O)[nH]c(=O)[nH]c32)c1,12.7,i,-7.5,-15.6,-4.9,-9.0
NNc1nc2c(-c3ccc(Cl)cc3)nnn2c2ccccc12,6.8,+,3.1,-4.4,-30.3,5.8
CCCCn1c(N)c(N(Cc2ccccc2OC)C(=O)C(C)Oc2ccc(Br)cc2)c(=O)[nH]c1=O (stereo not drawn),2.3,i,-0.5,6.5,6.2,-7.2
O=C(NCc1ccccc1)c1ccc(C2SCC(=O)N2Cc2ccccc2)cc1 (stereo not drawn),-23.3,i,-5.0,1.2,58.6*,-4.2
